From PubChem BioAssay AID1246 (Columbia University Molecular Screening Center, 2008)
About 840 (0.7%) of roughly 120,000 compounds were called active.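 How the source made its calls: active means inhibition above the batch mean plus 3 SD, and confirmed as a hit on visual image review (cut at about 43% in these data); inconclusive means passes the inhibition cutoff but fails visual image review; inactive means the rest.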 The entries come from a sample that favours actives as a whole.

Assay: E-selectin induction blockers in HUVEC – imaging, immunofluorescence, high content, primary screen (AID 1246);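 further: 0% = TNF-stimulated DMSO wells and 100% = unstimulated control wells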
Settings: HUVEC TNFa-induced E-selectin immunofluorescence, at 2 µM, stronger effect = higher value

SMILES	inhibition
COc1ccc(-c2cc(C(F)(F)F)nc(NCc3cccnc3)n2)cc1	6.81% (inactive)
CCc1ccccc1NC(=S)N(CCN1CCCCCC1)Cc1ccco1	-12.7% (inactive)
CCCCN(CC(=O)NC(C)(C)C)C(=O)C(=O)Nc1ccc2c(c1)OCCO2	-8.58% (inactive)
CCOC(=O)Nc1ccccc1N1C(=O)c2ccccc2C1=O	-7.24% (inactive)
COc1cc(/C=N/Nc2ccc(C)cc2)cc(Br)c1O	-4.64% (inactive)
Cn1c(=O)cc(OCCCC(=O)N2CCN(Cc3ccc4c(c3)OCO4)CC2)c2ccccc21	52.1% (active)
CCN(CCCNC(=O)CCn1c(=O)[nH]c2ccsc2c1=O)c1ccccc1	-8.13% (inactive)
COC(=O)c1c(C(=O)OC)c(-c2cccc(C)c2)n2c1CS(=O)C2 (stereo not given)	58.3% (inactive)
Cc1ccc(-n2c(C)cc(C(=O)CN3C(=O)C(=O)N(C4CCCC4)C3=O)c2C)cc1	-16.5% (inactive)
COc1ccc(-c2[nH]ncc2CN(C)Cc2cccnc2)c(F)c1	-5.34% (inactive)
CCN1C(=O)/C(=c2\s/c(=C3\Sc4ccccc4N3C)c(=O)n2C)N(C)C1=S	-4.14% (inactive)
COc1ccc(C2/C(=C(/O)c3ccccc3)C(=O)C(=O)N2c2ncccn2)cc1OC (stereo not given)	-2.78% (inactive)
CCc1cc2c(NC3CCCC3)ncnc2s1	-4.12% (inactive)
Cc1ccc(C)c(Cn2cnc3c(oc4ccccc43)c2=O)c1	-10.7% (inactive)
COc1ccc(-c2nnn(Cc3nc(N)nc(N4CCCCC4)n3)n2)cc1	-40.4% (inactive)
Cc1ccc(-c2csc3nnc(SCC(=O)NCc4ccco4)n23)cc1	-6.76% (inactive)
CCOC(=O)c1sc(=NC(=O)/C=C/c2cccs2)n(C)c1C	-26.1% (inactive)
OCCNCCOc1ccc(Cl)c(Cl)c1	75.2% (active)
COc1ccccc1CNC(=O)c1cc(=O)c2ccccc2o1	6.95% (inactive)
CCOC(=O)N1CCN(CCC(=O)Nc2cc(OC)ccc2OC)CC1	-40.9% (inactive)
O=C(O)c1ccc(NC(=O)c2cccs2)cc1	-5.04% (inactive)
C(=N/N1CCN(c2ccccc2)CC1)/c1cccs1	-23.6% (inactive)
CC(=O)Oc1cccc(N2C(=O)C3CC=C(Cl)CC3C2=O)c1 (stereo not given)	64.7% (active)
CC(=O)c1ccc(N=C2SCCCN2C(=O)C2CCCCC2)cc1	7.89% (inactive)
COc1ccc(S(=O)(=O)N2CCN(C(=O)c3cc(C)oc3C)CC2)cc1	-37.8% (inactive)

SMILES	inhibition
CCOC(=O)N1CCC(=NNC(N)=O)CC1	-34.9% (inactive)
Cc1cc(N2CCN(C)CC2)nc2ccc(NC(=S)N3CCOCC3)cc12	19.6% (inactive)
Fc1ccccc1Cn1cnc(NC(=S)NCCc2ccccc2)n1	-14.1% (inactive)
Nc1ccc(S(=O)(=O)Nc2nccc(/C=C/c3ccc(Br)s3)n2)cc1	11.1% (inactive)
COc1ccc2c(c1OC)C(=O)OC2c1c(O)nc(SC)n(-c2ccccc2)c1=O (stereo not given)	95% (active)
COc1ccc(Sc2nc(-c3ccccc3)ncc2OC)cc1	-16.9% (inactive)
CCCNc1ncnc2sc(C)c(C)c12	99.7% (active)
COc1cccc(C(=O)N2CCCC(CCC(=O)NCc3ccc(F)c(F)c3)C2)c1 (stereo not given)	-27.8% (inactive)
Cc1cc(C)n2nc(C(=O)N3CCN(Cc4ccc5c(c4)OCO5)CC3)nc2n1	-35.2% (inactive)
Cc1ccc(N2CCN(/N=C/c3cccs3)CC2)cc1	58.4% (active)
O=S(=O)(/N=C(/Nc1ccccc1)c1ccccc1)c1cccs1	68.3% (active)
O=S(=O)(/N=C(/Nc1ccccn1)c1ccccc1)c1ccc(Cl)cc1	-19.7% (inactive)
CC1COc2ccccc2N1S(=O)(=O)c1ccccc1 (stereo not given)	10% (inactive)
CC(=O)c1cccc(NC(=O)Nc2ccc(C)cc2)c1	8.52% (inactive)
Cc1nccn1CCCNC(=O)CC1C(=O)NCCN1Cc1ccc(Cl)c(F)c1 (stereo not given)	-5.16% (inactive)
COc1cccc(C(=O)Oc2cc(C)[nH]c(=O)c2[N+](=O)[O-])c1	21.9% (inactive)
O=C(/C=C/c1ccccc1Cl)Nc1ccc(S(=O)(=O)Nc2ncccn2)cc1	-13.4% (inactive)
CC(=O)Nc1ccc(C(=O)OCC(=O)Nc2ccc([N+](=O)[O-])cc2C(F)(F)F)cc1	-7.06% (inactive)
CCn1c(COc2ccccc2)nnc1SCC(=O)NCc1ccco1	-14.4% (inactive)
CC(=O)Nc1nc(N(C)C)nc(N(C)C)n1	13.8% (inactive)
CCCOc1ccc(C(=O)NCCc2ccccc2)cc1	-42.2% (inactive)
COc1ccc(-n2nnnc2SCC(=O)NCc2cccs2)cc1	12.9% (inactive)
COC(=O)C1=C(C)N(C)C(=O)NC1c1ccc([N+](=O)[O-])o1 (stereo not given)	4.38% (inactive)
CC(=O)NCCn1c(SCC(=O)Nc2ccc(C)cc2)nc2ccccc2c1=O	-10.7% (inactive)
Oc1ccc(-c2nncn2-c2ccccc2)cc1	-13.7% (inactive)

SMILES	inhibition
O=C(NCc1nnc(SCC(=O)N2CCCc3ccccc32)o1)c1ccccc1F	-38.5% (inactive)
COc1ccccc1CNC(=O)C1Cc2ccccc2C(=O)O1 (stereo not given)	-3.67% (inactive)
C=CCn1c(=O)c2ccccc2n2c(SCC(=O)N3CCCc4ccccc43)nnc12	80.1% (active)
CCC(=O)Nc1cccc(NC(=O)CSc2nnc(-c3ccc(NS(C)(=O)=O)cc3)n2C)c1	64.3% (active)
COc1ccc(NC(=O)/C(Cl)=C(/Cl)S(=O)Cc2ccc(C)cc2)cn1 (stereo not given)	27.8% (inactive)
O=C1CCC(=O)N1c1ccc(NCCc2ccccc2F)c([N+](=O)[O-])c1	-8.93% (inactive)
CCC(C)NC(=O)/C=C/c1ccc(S(=O)(=O)NCc2ccco2)cc1 (stereo not given)	1.55% (inactive)
COc1ccc(F)c(-c2nc(CN3CCC(c4ccccc4)CC3)c(C)o2)c1	-28.7% (inactive)
COCc1cc(C(C)=O)ccc1OC	-4.6% (inactive)
CC1(c2ccccc2Cl)NC(=O)N(CC(=O)NC(=O)NCc2ccco2)C1=O (stereo not given)	23.7% (inactive)
Cc1cc(C)n(-c2nnc(N3CCN(c4ccccc4)CC3)nn2)n1	1.97% (inactive)
Cc1ccc(CN2CCN(Cc3ccc4ncccc4c3)CC2CCO)cc1 (stereo not given)	-11.2% (inactive)
COC(=O)c1ccc(NCC(=O)N2CCCCCC2)cc1	7.57% (inactive)
O=C(Cc1cccs1)Nc1nnc(SCc2ccc(F)cc2)s1	-12.5% (inactive)
Cc1ccc(NC(=O)COc2ccc(-n3ccnc3)cc2)cc1Cl	73% (active)
COCCCNCCOCCOc1ccc(Cl)cc1Br	-28.3% (inactive)
COC(=O)Cn1cc(/C=C/[N+](=O)[O-])c2ccccc21	-39.6% (inactive)
CC(CC(=O)C1C(C)C=CCC1(C)C)NNC(N)=O (stereo not given)	13.4% (inactive)
CC1CCC2(CC1)NC(=O)N(Cc1nnc(-c3cccs3)o1)C2=O (stereo not given)	-9.64% (inactive)
CC(=O)c1ccc2c(ccc3ccccc32)c1	22.7% (inactive)
CN1CCC(OC(=O)COc2ccc(Cl)cc2Cl)CC1	12.5% (inactive)
Cn1c(CCC(=O)Nc2ccccc2F)nnc1SCC(=O)Nc1ccccc1Cl	-44.5% (inactive)
Cc1cccc(NC(=O)CN2C(=O)CNC2=O)c1	-1.87% (inactive)
COc1ccc(C2CC(=O)n3c(nc4ccccc43)S2)cc1OC (stereo not given)	-0.21% (inactive)
CCc1nnc(NC(=O)CCCSc2nc3ccccc3[nH]2)s1	-35.3% (inactive)

SMILES	inhibition
CCN1CCN(CC(=O)Nc2sc3c(c2C#N)CCC3)CC1	9.33% (inactive)
COCCNC(=O)CN(C(=O)CCC(=O)Nc1cc(C)on1)c1ccc(C)cc1C	-15.2% (inactive)
COc1ccccc1CCNC(=O)CSc1nnc2ccc(-c3cccnc3)nn12	23.9% (inactive)
CC1CCCN(CC(O)COc2ccc3c(c2)OCO3)C1 (stereo not given)	11.9% (inactive)
C=CCC(C(=O)c1ccccc1)[N+](C)(C)CC=C (stereo not given)	-21.6% (inactive)
C/[N+]([O-])=C\c1ccc([N+](=O)[O-])o1	-20.9% (inactive)
CCc1ccc(NC(=O)Cn2nc(C)c([N+](=O)[O-])c2C)cc1	24.3% (inactive)
CSc1nc2nc(-c3cccc(C(F)(F)F)c3)ccn2n1	-26.4% (inactive)
CC(=O)N1CCN(S(=O)(=O)c2c(F)cc(F)c(Cl)c2F)CC1	-26.7% (inactive)
CCOc1cc(-c2nc3cc(C)ccn3c2NCC2CCCO2)ccc1O (stereo not given)	-1.41% (inactive)
Cc1nc(-c2ccc(Cl)cc2)sc1C(=O)CBr	24.5% (inactive)
COc1ccc(-c2nc3cnccn3c2NC(C)(C)CC(C)(C)C)cc1O	78.6% (active)
COc1ccc(CCNC(=O)CC2SC(=Nc3cc(C)cc(C)c3)NC2=O)cc1OC (stereo not given)	-40.4% (inactive)
CC(=O)Nc1ccccc1Sc1ccc2c3c(cccc13)C(=O)N(c1ccc(C)cc1)C2=O	62.1% (active)
CNC(=O)COC(=O)c1cc(-c2ccc(OC)cc2)nc2ccccc12	-50.4% (inactive)
CCN(CC)S(=O)(=O)c1ccc(N(C)CCc2ccc(OC)c(OC)c2)nc1	0.93% (inactive)
CCNC(=S)NNC(=O)c1ccc2ncccc2c1	9.15% (inactive)
Cc1cc(C)c2c(c1)c(C)cc1nnc(SCC(=O)NCc3ccco3)n12	9.01% (inactive)
Cc1cc(C)nc(SCC(=O)N(C)C)n1	0.21% (inactive)
CC(Sc1nnc2c(n1)C1CCC2(C)C1(C)C)C(=O)Nc1ccccc1 (stereo not given)	70.7% (active)
COc1ccc(Cc2nnc(NS(=O)(=O)Cc3ccccc3)s2)cc1	55.2% (inactive)
Cc1ccnc(NC(=O)CCCOc2ccccc2)c1	4.53% (inactive)
CC(=O)c1ccc(NC(=O)Nc2ccc([N+](=O)[O-])cc2C)cc1	70.8% (active)
Cc1cc(C)nc(/N=C2\NC(=O)CC(C(=O)O)N2c2ccc(Cl)cc2Cl)n1 (stereo not given)	48.5% (active)
O=S(=O)(c1ccc2c(c1)OCCO2)N1CCc2ccccc21	27.9% (inactive)
